Laboratory results taken from PubChem BioAssay AID1259311 (ICCB-Longwood Screening Facility, Harvard Medical School, 2017).
“And” between values parts separate entries of the source, which are not always exact repeats. Equal values may be shown once. The whole screen tested about 330,000 compounds, of which about 1,100 (0.33%) were called active. No stated cut-off is given here; in the data, active means inhibition above about 85%; inactive means the rest. The list comes from a sample in which actives are over-represented; it also holds similar structures and randomly drawn compounds.

Assay: growth inhibition of S. aureus RN4220, primary screen, OD600 (AID 1259311);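 further: plate controls were untreated cells for no effect and reference antibiotic for full effect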
Settings: OD600, 16 h, active compounds read high

Question: For Cc1nnc(SCC(=O)Nn2cnnc2)s1, which inhibition is on record?
Answer: The inhibition was 2.92% (inactive).

Question: Which inhibition does the source give for N#Cc1ccc(CSc2ncccn2)cc1 here?
Answer: Its inhibition is 3.27% (inactive).

Question: Which inhibition does the source give for Cc1nn(Cc2ccc(F)cc2)c(Cl)c1C=NNC(=O)c1cccnc1 here?
Answer: The inhibition was 4.34% (inactive).

Question: For CCNc1nc(NCC)nc(NN=Cc2ccc(O)c(OC)c2)n1, which inhibition is on record?
Answer: The inhibition was 4.03% (inactive).

Question: Which inhibition does the source give for Clc1ccc(NN=Cc2cccs2)nn1 here?
Answer: The inhibition was 4.84% (inactive).

Question: For Cc1cccc(NC(=S)Nc2ccc(Cl)c(Cl)c2)c1, which inhibition is on record?
Answer: The inhibition was 98.8% (active).

Question: Which inhibition does the source give for O=C(O)c1ccc(NN=Cc2cc3ccccc3nc2Cl)cc1 here?
Answer: The inhibition was -0.883% (inactive).

Question: For O=C(CC(O)(C(F)(F)F)C(F)(F)F)Nc1ccc(Cl)c(Cl)c1, which inhibition is on record?
Answer: Its inhibition is 100% (active).

Question: For O=C(NN=Cc1cc([N+](=O)[O-])ccc1O)C12CC3CC(CC(C3)C1)C2, which inhibition is on record?
Answer: Its inhibition is 63.4% (inactive).

Question: Which inhibition does the source give for C#C[C@]1(O)CCC2C3CCC4=Cc5nc6nc7ccccc7n6cc5C[C@]4(C)C3CC[C@@]21C (stereo partly drawn) here?
Answer: The inhibition was -13.8% (inactive).

Question: With Cc1ccc(NC(=S)Nc2ccc(F)cc2)cc1 as the compound, how does the inhibition read?
Answer: The inhibition was -0.939% (inactive).

Question: Which inhibition does the source give for O=C(CSc1nc2ccccc2c(=O)n1-c1ccc(F)cc1)NC1CC1 here?
Answer: Its inhibition is -2.32% (inactive).

Question: Which inhibition does the source give for CCC1=C2CCC3C(=O)N(CC)C(=O)C3C2[C@@]2(Cc3ccccc3)C(=NCCOC)OC(=O)N2C1=O (stereo partly drawn) here?
Answer: The inhibition was 4.23% (inactive).

Question: Which inhibition does the source give for Cc1[nH]n(-c2cccc(Cl)c2)c(=O)c1-c1ccc(Cl)cc1 here?
Answer: Its inhibition is 106% (active).

Question: With C#CCOCCOCCOCCNc1nc(N2CCN(C(=O)C(CCCCN)n3cc(CCC(=O)O)nn3)CC2)nc(N2CCN(C(=O)C(C(C)O)n3cc(CCCCN)nn3)CC2)n1 (stereo not drawn) as the compound, how does the inhibition read?
Answer: The inhibition was -0.306% (inactive).

Question: For COC(=O)[C@@]12CCCCN1C(c1ccc(-c3ccc4c(c3)OCO4)cc1)C1C(=O)N(C)C(=O)C12 (stereo partly drawn), which inhibition is on record?
Answer: Its inhibition is -2.68% (inactive).

Question: Which inhibition does the source give for Cc1[nH]c2ccccc2c1C=NNC(=O)CNC(=O)c1cccs1 here?
Answer: The inhibition was 2.5% (inactive).

Question: With O=C(Nc1ncc([N+](=O)[O-])s1)C1COc2ccccc2O1 (stereo not drawn) as the compound, how does the inhibition read?
Answer: The inhibition was 92.1% (active).

Question: With COc1ccc(C(C)=NOCC(=O)N2CC3(C)CC2CC(C)(C)C3)cc1 (stereo not drawn) as the compound, how does the inhibition read?
Answer: Its inhibition is 4.12% (inactive).

Question: For COc1cccc(NC(=S)N(Cc2ccc(C)cc2)Cc2ccccn2)c1, which inhibition is on record?
Answer: Its inhibition is 2.66% (inactive).

Question: Which inhibition does the source give for COc1ccc(CN2CCC(=O)N(C(CO)c3ccccc3)CC2)cc1OC (stereo not drawn) here?
Answer: Its inhibition is -2.15% (inactive).

Question: Which inhibition does the source give for Cc1ccc(N2C(=O)N3C(c4ccc(Br)cc4)C4C(=O)N(C(C)(C)C)C(=O)C4[C@]3(C)C2=O)cc1 (stereo partly drawn) here?
Answer: The inhibition was 5.35% (inactive).

Question: With O=C(NC1CC1)C1=CC(C2CC2)CC(OCCCCO)O1 (stereo not drawn) as the compound, how does the inhibition read?
Answer: Its inhibition is 6.8% (inactive) and 1.82% (inactive).

Question: Which inhibition does the source give for O=c1c2ccccc2nc(/C=C/c2ccc(F)cc2)n1-c1ccccc1O here?
Answer: The inhibition was 97.2% (active).

Question: For C=CCn1c(CNc2ccccc2)nnc1SCC(=O)NN=Cc1ccccc1O, which inhibition is on record?
Answer: The inhibition was 1.54% (inactive).

Question: With COc1ccc(C=NN=Cc2ccc(OC)c(OC)c2)cc1OC as the compound, how does the inhibition read?
Answer: The inhibition was -1.08% (inactive).

Question: Which inhibition does the source give for CC(C)c1ccc2c(c1)c(SC(C)(C)C)c(CC(C)(C)C(=O)O)n2Cc1ccc(Cl)cc1 here?
Answer: Its inhibition is 100% (active).

Question: For COC(=O)[C@@]1(Cc2ccc(OC)cc2)C2c3cc(C(=O)N4CCCC4)n(CCSCCO)c3CC2CN1C(=O)c1ccccc1 (stereo partly drawn), which inhibition is on record?
Answer: Its inhibition is 3.17% (inactive).

Question: Which inhibition does the source give for Cc1ccsc1C(=O)OCC(=O)c1cc(C)n(CC2CCCO2)c1C (stereo not drawn) here?
Answer: The inhibition was 2.84% (inactive).

Question: Which inhibition does the source give for NC(=O)C1CCN(C(=O)COc2cccc3cccnc23)CC1 here?
Answer: The inhibition was -6.77% (inactive).

Question: Which inhibition does the source give for O=S(=O)([N-]c1nc2ccccc2nc1-[n+]1ccc(Cc2ccccc2)cc1)c1ccc(Br)s1 here?
Answer: The inhibition was 94.6% (active).

Question: For CC1CN(C(C)CO)C(=O)c2cccc(NC(=O)Nc3ccc(C(F)(F)F)cc3)c2OC1CN(C)C (stereo not drawn), which inhibition is on record?
Answer: The inhibition was 0.322% (inactive).

Question: With COc1ccc(C(C)=NNC(=O)CSc2nnc(C)s2)cc1 as the compound, how does the inhibition read?
Answer: Its inhibition is 6.45% (inactive).

Question: With COC(=O)[C@]1(C)NC(c2ccc(-c3cccc(Cl)c3)c(OC)c2)C2C(=O)N(C)C(=O)C21 (stereo partly drawn) as the compound, how does the inhibition read?
Answer: The inhibition was 4.06% (inactive).

Question: For COC(=O)C(C=NOCc1ccc([N+](=O)[O-])cc1)NC(=O)c1cccc(Cl)c1 (stereo not drawn), which inhibition is on record?
Answer: Its inhibition is -3.78% (inactive).

Question: Which inhibition does the source give for CC(C)CC(NC(=O)c1[nH]cnc1C(=O)NC(C)C(=O)OC(C)(C)C)C(=O)OC(C)(C)C (stereo not drawn) here?
Answer: The inhibition was 4.67% (inactive).

Question: Which inhibition does the source give for COc1ccc(S(=O)(=O)N2CCN(c3ncnc4c(-c5ccccc5)nsc34)CC2)cc1 here?
Answer: Its inhibition is 4.04% (inactive).

Question: For CN1CCN(N=Cc2nc(-c3ccccc3Cl)n3ccccc23)CC1, which inhibition is on record?
Answer: Its inhibition is 7.72% (inactive).

Question: For COc1ccc(C2=NN(c3nc4ccccc4s3)C(=O)C2)cc1, which inhibition is on record?
Answer: The inhibition was 97.7% (active).

Question: For CC(=NNC(=O)c1nnn(-c2nonc2N)c1CSc1ccc(C)cc1)c1ccco1, which inhibition is on record?
Answer: Its inhibition is 4.06% (inactive).

Question: With O=C(Nn1cnnc1)c1ccc([N+](=O)[O-])cc1 as the compound, how does the inhibition read?
Answer: Its inhibition is 4.07% (inactive).

Question: Which inhibition does the source give for N#CC1=C(SCc2ccccc2)NC(=O)C(C#N)C12CCCC2 (stereo not drawn) here?
Answer: Its inhibition is 13.6% (inactive).

Question: With CCC(C)N1CCC2(CC1)N=c1c(c3c4c5c(C)c(O)c3c(O)c1=NC(=O)C(C)=CC=CC(C)C(O)C(C)C(O)C(C)C(OC(C)=O)C(C)C(OC)C=CO[C@@](C)(O5)C4=O)N2 (stereo partly drawn) as the compound, how does the inhibition read?
Answer: The inhibition was 99.7% (active).

Question: For O=S(=O)(NN=Cc1ccc(OC2CSC2)cc1)c1ccccc1, which inhibition is on record?
Answer: The inhibition was 2.43% (inactive).

Question: Which inhibition does the source give for CC=C(C)C(=O)NCCN1C2=NCC(C(C)C)N2CC1Cc1ccc(O)cc1 (stereo not drawn) here?
Answer: The inhibition was 5.17% (inactive).

Question: With N#CC(=C(O)c1ccco1)c1ccccn1 as the compound, how does the inhibition read?
Answer: The inhibition was 2.69% (inactive).

Question: With CCOc1cccc(-c2c(C(=O)NN=Cc3ccc(C)o3)nnn2-c2nonc2N)c1 as the compound, how does the inhibition read?
Answer: The inhibition was 4.52% (inactive).

Question: For O=C(NN=Cc1cc(Cl)cc([N+](=O)[O-])c1O)c1cccc(S(=O)(=O)N2CCOCC2)c1, which inhibition is on record?
Answer: Its inhibition is 5.65% (inactive).

Question: Which inhibition does the source give for Cc1cc(C)n(C(=O)C(C#N)=NNc2cc(Cl)cc(Cl)c2)n1 here?
Answer: The inhibition was 99.6% (active).

Question: Which inhibition does the source give for Cc1c(CCOC(=O)CC23CC4CC(CC(C)(C4)C2)C3)sc[n+]1Cc1ccc([N+](=O)[O-])cc1 here?
Answer: Its inhibition is 100% (active) and 99.7% (active).

Question: Which inhibition does the source give for Cc1nc2ccccc2c(=O)n1-c1ccc(Cl)cc1Cl here?
Answer: Its inhibition is 2.26% (inactive).

Question: Which inhibition does the source give for COC(=O)[C@]1(CC(C)C)NC(c2ccc(-c3ccc(F)cc3)c(OC)c2)C2C(=O)N(C)C(=O)C21 (stereo partly drawn) here?
Answer: The inhibition was -2.27% (inactive).

Question: For COc1cccc(C=NNC(=O)CNC(=O)C2COc3ccccc3O2)c1O (stereo not drawn), which inhibition is on record?
Answer: The inhibition was 2.29% (inactive).

Question: With COc1ccc(-c2csc3ncnc(N4CCN(S(=O)(=O)c5ccccc5C#N)CC4)c23)cc1 as the compound, how does the inhibition read?
Answer: Its inhibition is 96.6% (active).

Question: With COc1ccc2c(c1)C(=O)CC(c1ccccc1)O2 (stereo not drawn) as the compound, how does the inhibition read?
Answer: The inhibition was 2.06% (inactive).

Question: Which inhibition does the source give for CC(=NNC(=O)CNS(=O)(=O)c1ccc(C)cc1)c1cccc([N+](=O)[O-])c1 here?
Answer: The inhibition was -3.24% (inactive).

Question: With CCOC(=O)C1C2COc3ccc(Br)cc3C2N2C(=O)N(c3ccc(C(F)(F)F)cc3)C(=O)[C@@]12C (stereo partly drawn) as the compound, how does the inhibition read?
Answer: Its inhibition is -6.79% (inactive).

Question: With COc1ccc(C=Nn2nnnc2N)c(OC)c1 as the compound, how does the inhibition read?
Answer: Its inhibition is 2.12% (inactive).

Question: For CC(=NNC(=O)CNc1ccccc1)c1ccccc1, which inhibition is on record?
Answer: Its inhibition is 0.316% (inactive).

Question: Which inhibition does the source give for CC(C)(C)OC(=O)C1=C(CO)CS[C@@H]2[C@H](NC(=O)Cc3ccccc3)C(=O)N12 here?
Answer: Its inhibition is 99.2% (active).

Question: For CCCCCCCCCCCCn1ccc(=N)cc1, which inhibition is on record?
Answer: Its inhibition is 101% (active).

Question: With COc1ccc(C=NNC(=O)c2ccccc2OC)cc1COc1ccccc1[N+](=O)[O-] as the compound, how does the inhibition read?
Answer: The inhibition was 4.25% (inactive).

Question: With CN1CCc2c(sc(N=Cc3cc(Cl)ccc3O)c2C#N)C1 as the compound, how does the inhibition read?
Answer: Its inhibition is 5.61% (inactive).
